Screens from PubChem.
This is a sample that favours compounds with a hit; in the whole collection about 4.2% have one here.
Hsp70 act: Hsp70 transcriptional activators, primary screen, cell-based, HeLa, Hsp70 promoter luciferase, luminescence, 10 µM. HeLa Hsp70 promoter luciferase reporter; scaled: vehicle 0, proteasome-inhibitor control 100%. activation, % at 10 µM. AID 1203, 2008. 200,000 tested, 0.04% active;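 active = activation above the mean across all tested compounds plus 3 SD, cutoff set per campaign, cut at about 5.5% in these data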;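 note: 100% = MG132 at 30 µM as the positive control and 0% = DMSO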
S1P4 agonist: S1P4 receptor agonists, primary screen, cell-based; Sphingosine 1-phosphate receptor 4 (Homo sapiens), O95977; S1P4-expressing cell line, agonist reporter assay; activation, % at 4.98 µM; 220,000 tested, 0.35% active; AID 1509, 2009; in the data active = activation above about 11%;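 note: 0% = DMSO vehicle and 100% = reference agonist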
Target sequence (O95977 whole entry, looked up): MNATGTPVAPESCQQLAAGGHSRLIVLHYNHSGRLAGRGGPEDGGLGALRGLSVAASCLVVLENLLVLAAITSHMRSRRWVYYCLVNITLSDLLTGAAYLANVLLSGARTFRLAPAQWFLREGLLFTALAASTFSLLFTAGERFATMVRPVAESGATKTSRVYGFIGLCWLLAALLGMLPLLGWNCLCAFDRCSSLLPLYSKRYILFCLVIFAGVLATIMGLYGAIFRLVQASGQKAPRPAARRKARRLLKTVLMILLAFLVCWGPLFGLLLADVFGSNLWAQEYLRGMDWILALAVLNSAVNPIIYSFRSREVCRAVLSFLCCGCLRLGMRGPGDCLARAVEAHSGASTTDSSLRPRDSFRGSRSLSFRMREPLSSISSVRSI
CHOP inh: inhibitors of CHOP promoter induction, primary screen, cell-based, unfolded protein response, luciferase reporter | 220,000 tested, 3.8% active | CHO-K1 CHOP-promoter luciferase, tunicamycin-induced, 15-18 h | inhibition, % at 10 µM | AID 2732, 2010;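 active = compounds that reduced the stress-induced luciferase reporter signal by more than about 70% of percent inhibition, limit read from the data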;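 note: 0% = tunicamycin plus vehicle and 100% = wells without tunicamycin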
S1P4 antagonist: S1P4 receptor antagonists, primary screen, cell-based. S1P4-expressing cells, antagonist mode, reporter read-out. 220,000 tested, 0.26% active. AID 1510, 2009. inhibition, % at 4.98 µM. Sphingosine 1-phosphate receptor 4 (Homo sapiens), O95977; in the data active = inhibition above about 29%;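 note: 0% = wells stimulated with agonist and 100% = vehicle wells without agonist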
S1P4 antag cf: S1P4 receptor antagonists, human, confirmation, cell-based; 520 tested, 71% active; inhibition, % at 4.98 µM; AID 1524, 2009; S1P4-expressing cell line, antagonist mode, reporter read-out; shares compounds with S1P4 antagonist; in the data active = inhibition above about 30%
S1P1 antagonist: S1P1 receptor antagonists, human, counter-screen for S1P4 antagonist project, cell-based; cell-based S1P1 antagonist counterscreen, inhibition; 520 tested, 37% active; inhibition, % at 4.98 µM; shares compounds with S1P4 antagonist; AID 1564, 2009; in the data active = inhibition above about 40%;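 note: receptor stimulated with S1P near its EC80; 0% = agonist stimulated wells and 100% = vehicle only wells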
The depositor's hits bear a star; . = no result shown.

SMILES	Hsp70 act	S1P4 agonist	CHOP inh	S1P4 antagonist	S1P4 antag cf	S1P1 antagonist
CCOc1ccccc1CN1CCN(Cc2cn(C)nc2-c2ccccc2)CC1CCO (stereo unspecified)	-0.3	0.1	19.6	2.2	.	.
Cc1cc(C(=O)c2ccccc2)c(NC(=O)CN2CCOCC2)s1	-0.2	0.1	9.8	-8.5	.	.
CSc1ccccc1NC(=O)CSCc1ccccc1Br	-0.5	0.4	71.8*	2.4	.	.
O=C(Nc1ccc(F)cc1F)Nc1ccccc1C(=O)NCCN1CCNC1=O	.	-0.2	16.5	30.5*	-14.4	11.2
COC(=O)c1cc(=O)n(-c2ccc(F)cc2)c(=Nc2ccc(F)cc2)s1	1.3	4.2	7.3	29.3*	99.6*	75.5*
COc1ccc(C(=O)N/C(=C\c2cccs2)c2nc3ccccc3[nH]2)cc1OC	-0.2	-0.1	-30.1	-11.3	.	.
COc1ccc(Cl)cc1NC(=O)c1cc(-c2ccc(C)cc2O)n[nH]1	.	0.4	2.0	-6.6	.	.
COC(=O)c1cc(=O)n(Cc2ccco2)c(=Nc2ccc(F)c(Cl)c2)s1	-0.2	-0.4	29.1	34.0*	102.4*	60.2*
O=C(/C=C/c1ccc([N+](=O)[O-])cc1)c1cccnc1	-0.3	1.0	-27.6	34.4*	79.3*	52.0*
COc1cc(C(=O)Nc2cccc(-c3nc4ncccc4o3)c2C)cc(OC)c1OC	-0.3	-1.6	37.5	-9.8	.	.
CN1CCC(=C2c3ccccc3C(O)c3ccccc32)CC1 (stereo unspecified)	.	-1.2	-10.4	2.0	.	.
COc1ccc2nc(NC(=O)CC3Oc4ccccc4NC3=O)sc2c1 (stereo unspecified)	.	-0.8	75.0*	-16.9	.	.
COc1ccc(-c2csc(NC3OC(=O)c4c3ccc(OC)c4OC)n2)cc1OC (stereo unspecified)	.	0.6	-121.0	32.3*	57.6*	43.5*
CCSc1nnc(-c2cnn(-c3ccccc3)c2-n2cccc2)n1C	-0.7	-0.2	15.4	7.3	.	.
COc1ccc(C(=O)C(CCC(CNC(C)(C)C)C(=O)c2ccc(OC)cc2)CNC(C)(C)C)cc1 (stereo unspecified)	-0.3	-6.4	-140.9	73.1*	37.1*	21.6
COC(=O)c1ccc2c(=O)n(CCO)c(=S)[nH]c2c1	0.2	-0.6	-17.5	-19.6	.	.
N#CCCN1CCCc2cc(N=Nc3ccc(C(F)(F)F)cc3)ccc21	.	-1.9	-18.4	31.3*	84.6*	28.1
CC(=O)c1ccc(N2CCN(C(=S)Nc3cccc(Cl)c3)CC2)cc1	0.0	-0.9	44.2	-5.2	.	.
CC(C)NC(=O)CSCc1c(F)cccc1Cl	-0.5	-1.2	10.9	57.1*	-3.0	-6.5
Cc1ccc(-c2nnc3ccc(SCC(=O)N4CCc5ccccc54)nn23)cc1	-0.3	0.4	84.9*	-16.7	.	.
Cc1c(O)ccc(NC(=O)/C=C/c2ccccc2)c1C	0.0	-0.9	-1.9	56.6*	60.9*	13.1
CCCCNC(=O)CN1C(=O)c2cccc(N)c2C1=O	-0.2	-1.3	14.6	38.8*	26.3	9.5
CCN(CC)CCCNC(=S)N(Cc1cccnc1)Cc1cc2cc(C)ccc2[nH]c1=O	.	-1.0	-16.0	10.4	.	.
O=C(/C=C/c1ccccc1O)c1ccc(Cl)cc1	0.4	-1.2	33.7	45.6*	59.4*	23.8
COc1ccc(-c2nnn(CC(=O)NCc3ccccc3)n2)cc1OC	-0.2	-0.3	0.9	-17.8	.	.
SMILES	Hsp70 act	S1P4 agonist	CHOP inh	S1P4 antagonist	S1P4 antag cf	S1P1 antagonist
CC1Cc2ccccc2N1C(=O)C1CCCN1S(=O)(=O)c1ccc(Cl)cc1 (stereo unspecified)	-0.2	1.0	36.1	-9.2	.	.
CN(C(=O)C(Cl)Cl)c1ccc(OC(=O)c2ccco2)cc1	-0.4	-0.9	20.8	32.6*	34.4*	18.4
O=C1N/C(=N\S(=O)(=O)Cc2ccccc2)S/C1=C/c1cc([N+](=O)[O-])ccc1O	.	-0.2	8.6	44.2*	58.7*	50.2*
O=C(NCC1CCOCC1)c1ccc(OC2CCN(Cc3ccccn3)CC2)cc1	0.5	1.5	23.1	-24.5	.	.
Cc1ccc(S(=O)(=O)CCN2C=CC(C(F)(F)F)=NCC2)cc1	.	0.3	-9.1	32.6*	-2.8	-11.5
CC(C)(C)OC(=O)N[C@@H](Cc1ccccc1)c1nnc(S(=O)(=O)Cc2cccc(F)c2)o1	-0.1	-4.5	17.2	78.4*	93.7*	10.5
CCOc1ccccc1N(C(=O)CNS(=O)(=O)c1ccccc1)C(CC)C(=O)NCc1ccco1 (stereo unspecified)	-0.4	10.6	3.0	-10.5	.	.
CC1CCCCC1NC(=O)CN1C(=O)c2cccc(N)c2C1=O (stereo unspecified)	-0.1	-0.9	-4.0	31.5*	30.1*	10.9
Cc1ccc(NC(=O)c2ccccc2OCC(=O)c2ccccc2)cc1	-0.1	-2.6	-19.4	-10.3	.	.
COc1ccc(N/C=C(\C#N)c2ccc(OCCCF)cc2)cc1	-0.2	-1.2	7.7	0.9	.	.
O=C(CSc1nc(C2CCCCC2)nc2ccccc12)N1CCCC1	-0.4	-0.6	-29.8	22.9	.	.
CCN(CC)CCn1c(=S)[nH]c2ccc(Cl)cc2c1=O	0.2	0.5	-11.6	5.7	.	.
OCCOCCOc1ccccc1OCCOCCO	-0.1	-1.8	8.8	1.9	.	.
COc1ccc(CS(=O)(=O)/C(Cl)=C(/Cl)C(=O)Nc2ccc(OC)nc2)cc1	2.7	0.6	.	79.9*	119.0*	85.0*
Cc1cccc(C)c1NC(=O)c1ccc(-c2ccc(Cl)cc2Cl)o1	-0.4	0.7	60.5	95.7*	110.7*	-2.1
COc1cc(O)c(C(CC(=O)N2CCOCC2)c2ccc(N(C)C)cc2)c(OC)c1 (stereo unspecified)	.	.	-20.5	.	.	.
Cc1ccc(-c2nc(C#N)c(NCc3ccco3)o2)cc1	0.2	-1.3	58.8	2.5	.	.
COc1cc(-c2nc3n(n2)C(c2ccncc2)C(C(N)=O)=C(C)N3)cc(OC)c1OC (stereo unspecified)	-0.3	0.5	10.2	65.9*	-0.9	5.1
Cc1ccc(-c2nn(CC(=O)NCCN3CCOCC3)c(=O)c3ccccc23)cc1	-0.1	0.8	23.5	-16.9	.	.
Oc1ccc(-c2csc(Nc3ncccn3)n2)cc1O	0.8	-1.1	-20.2	-4.0	.	.
O=[N+]([O-])c1cccc(/C=N/n2c(-c3cccnc3)n[nH]c2=S)c1	-0.2	0.1	1.2	-3.6	.	.
Cc1sc(NC(=O)Nc2ccccc2)c(C(N)=O)c1C	-0.1	-1.1	3.5	7.0	.	.
Cc1cc(Cl)ccc1OCC(=O)Nc1ccccc1CO	0.0	-2.8	24.9	-4.7	.	.
Cc1nnc(SCCn2c(N3CCCCC3)nc3c2c(=O)n(C)c(=O)n3C)s1	-0.2	0.2	.	-5.5	.	.
